The results in this text go back to PubChem BioAssay (Tox21).

Assay [1] is described as follows: Nuclear factor erythroid 2-related factor 2/antioxidant responsive element (Nrf2/ARE) small molecule agonists: qHTS cell viability counter screen in human keratinocytes (AID 1919968; active = well fitted curve in the direction sought with a large enough effect in the repeat runs; an effect the other way counts as inactive or inconclusive; note: nearly all actives have a fitted effect of over 55% in size). In short, it runs like this:
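Stably transfected HaCaT (KeratinoSens), 1,500/well. Test agents in DMSO were applied for 23 h, 37 C/5% CO2. CellTiter-Fluor was incubated 1 h before the fluorescence read.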

The nature of assay [2]: Nuclear factor erythroid 2-related factor 2/antioxidant responsive element (Nrf2/ARE) small molecule agonists: luciferase reporter gene qHTS assay in human keratinocytes (AID 1919969). Note: nearly all actives have a fitted effect of over 35% in size.
In assay [3] the target is Gonadotropin-releasing hormone receptor (Homo sapiens) (UniProt P30968). The assay is described as follows: Human gonadotropin-releasing hormone receptor (GnRHR) small molecule agonists, calcium flux assay in GnRHR-HEK293 cells (AID 1920063). Note: nearly all actives have a fitted effect of over 35% in size. In short, it runs like this: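 Stable human GnRHR HEK293 line. 18 h plating, then calcium dye for 1 h at 37 C. Agonist-mode compound addition from DMSO stocks; fluorescence monitored 3 min.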

Assay [4] has as its target KiSS-1 receptor (Homo sapiens) (UniProt Q969F8). The assay is described as follows: Human kisspeptin (KISS1R) small molecule agonists, calcium flux assay in KISS1R-HEK293 cells (AID 1920064; active = well fitted curve in the direction sought with a large enough effect in the repeat runs; an effect the other way counts as inactive or inconclusive). In short, it runs like this:
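After overnight (18 h) culture at 37 C/5% CO2, human KISS1R-HEK293 cells received calcium dye for 1 h, then test compound; emission at 540 nm (excitation 480 nm) was tracked for 3 min.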

The nature of assay [5]: G protein-coupled receptor (GPCR) small molecule agonists, calcium flux assay: HEK293 wild type cell line counter screen (AID 1920065). The method, boiled down:
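Following 18 h incubation at 37 C/5% CO2, plates got calcium dye for 1 h; compounds, ATP or DMSO were then pinned in and fluorescence followed kinetically (480/540 nm).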

Assay [6] is described as follows: p53 small molecule agonists, cell-based qHTS assay with human liver microsomes (AID 1963577). In short, it runs like this:
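p53RE-bla cells, 4,000/well, compound added after 5 h, with human liver microsomes 0.5 mg/mL and NADPH 0.5 mg/mL final; 16 h at 37 C, then LiveBLAzer 2 h RT, fluorescence.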

A short description of assay [7]: p53 small molecule agonists, cell-based qHTS assay with rat liver microsomes (AID 1963578). In short, it runs like this: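 p53RE-bla cells, 4,000/well, pre-incubated 5 h, then given compounds plus rat liver microsomes (0.5 mg/mL final) and NADPH (0.5 mg/mL final). Incubation 16 h at 37 C; beta-lactamase reporter read by LiveBLAzer fluorescence after 2 h at room temperature.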

The nature of assay [8]: p53 small molecule agonists, cell-based qHTS assay with human liver microsomes: qHTS cell viability counter screen (AID 1963579). Note: nearly all actives have a fitted effect of over 45% in size. In short, it runs like this: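 p53RE-bla cells, 4,000/well, dosed 5 hours after plating, with human liver microsomes (0.5 mg/mL final) plus NADPH (0.5 mg/mL final), 16 hours at 37 C. Viability read as CellTiter-Glo luminescence after 30 min at room temperature.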

Assay [9] can be described thus: p53 small molecule agonists, cell-based qHTS assay with rat liver microsomes: qHTS cell viability counter screen (AID 1963580). Note: nearly all actives have a fitted effect of over 45% in size. The method, boiled down:
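Cytotoxicity counter screen: intracellular ATP measured by CellTiter-Glo luminescence in the same wells as the beta-lactamase reporter read, on HCT-116 p53RE-bla cells exposed 16 h at 37 C to compounds with rat liver microsomes and NADPH, each 0.5 mg/mL final.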

Assay [10] can be described thus: p53 small molecule agonists, cell-based qHTS assay: qHTS cell viability counter screen (AID 1963581). Note: nearly all actives have a fitted effect of over 45% in size. The method, boiled down: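 qHTS counter screen: 16 h compound exposure at 37 C of p53RE-bla HCT-116 cells (4,000 per well, seeded 5 h prior), cell viability by ATP luminescence.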
Assay [11] is described as follows: p53 small molecule agonists, cell-based qHTS assay (AID 1963582; active = well fitted activation curve with a large enough effect in the signal ratio in the repeat runs, not every such curve was filed as active; the % refers to the signal ratio). The method, boiled down:
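Measured: fluorescence from cleaved LiveBLAzer substrate. System: p53RE-bla cells, 16 h compound treatment at 37 C, 2 h substrate step at room temperature.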

The target in assay [12] is 5-hydroxytryptamine receptor 2A (Homo sapiens) (UniProt P28223). Kind of assay: 5-hydroxytryptamine receptor 2A (HTR2A) small molecule antagonists, cell-based qHTS assay (AID 1963586). Note: nearly all actives have a fitted effect of over 45% in size. Note: potency is the fitted concentration of half-maximal effect. The method, boiled down:
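CHO cells stably expressing human HTR2A were plated for 18 h at 37 C, then loaded with calcium dye for 1 h. Compounds were preincubated 5 min at room temperature before DOI (4 nM solution) was added. Kinetic fluorescence was read for 3 min.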

For assay [13] the target is unchanged. Kind of assay: 5-hydroxytryptamine receptor 2A (HTR2A) small molecule agonists, cell-based qHTS assay (AID 1963587). Note: nearly all actives have a fitted effect of over 30% in size. The method, boiled down:
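CHO cells stably expressing human HTR2A, plated 18 h, loaded with calcium dye 1 h at 37 C. Agonist mode: compounds added and intracellular calcium fluorescence recorded kinetically for 2 min at 1 sec intervals.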

In assay [14] the target is Muscarinic acetylcholine receptor M1 (Homo sapiens) (UniProt P11229). Kind of assay: Cholinergic receptor muscarinic 1 (CHRM1) small molecule antagonists, cell-based qHTS assay (AID 1963588). Note: nearly all actives have a fitted effect of over 40% in size. The method, boiled down: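 Compounds were tested at 15 concentrations in three independent runs. Dye-loaded CHRM1-CHO cells were exposed 5 min at room temperature before stimulation by acetylcholine added at 50nM. Intracellular calcium was read kinetically on FDSS for 3 min.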

Assay [15] has the same target. Kind of assay: Cholinergic receptor muscarinic 1 (CHRM1) small molecule agonists, cell-based qHTS assay (AID 1963589). Note: nearly all actives have a fitted effect of over 35% in size. In short, it runs like this:
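Kinetic fluorescence (1 s intervals) of calcium-sensitive dye in human M1 CHO cells after compound addition; cells pre-incubated 18 h at 37 C/5% CO2 and dye-loaded 1 h.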

The nature of assay [16]: cAMP Responsive Elements (CRE) small molecule agonists, cell-based qHTS assay (AID 1963590). The method, boiled down: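 Test agents in DMSO were incubated 3 h at 37 C/5% CO2 with CRE-bla HEK 293T cells seeded 18 h earlier; LiveBLAzer B/G FRET substrate was added and read after 2 h at room temperature.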
A short description of assay [17]: cAMP Responsive Elements (CRE) small molecule antagonists, cell-based qHTS assay (AID 1963591; active = well fitted inhibition curve with a large enough effect in the signal ratio in the repeat runs, not every such curve was filed as active; the % refers to the signal ratio). The method, boiled down: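 Reporter line CRE-bla HEK 293T in dialyzed-FBS DMEM; cells preincubated 18 h, treated 3 h with compound plus NKH477 (0.25 uM final); LiveBLAzer FRET, 2 h RT.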
Assay [18] addresses Beta-2 adrenergic receptor (Homo sapiens) (UniProt P07550). The assay is described as follows: Adrenergic beta2 receptor (ADRB2) small molecule antagonists, cell-based qHTS assay (AID 1963592). Note: series mostly up to about 92 µM; nearly all actives have a fitted effect of over 50% in size. The method, boiled down:
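Assay format: CHO-ADRB2 cells, 18-20hr seeding at 37C/5% CO2, then compound plus 1nM isoproterenol agonist mix for 0.5hr RT. Homogeneous time-resolved fluorescence cAMP detection after 1hr, expressed as 665/615 nm ratio.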

For assay [19], the target named is D(2) dopamine receptor (Homo sapiens) (UniProt P14416). The assay is described as follows: Dopamine D2 receptor (DRD2) small molecule agonists, cell-based qHTS assay (AID 1963594). Note: nearly all actives have a fitted effect of over 35% in size. In short, it runs like this: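 HEK293 cells stably expressing human DRD2, pre-treated with PDE inhibitor Ro20-1724 (0.1 mM final) and compound 10 min at room temperature, then stimulated with NKH477 (200nM […]) for 30 min. cAMP read by HTRF (665/620 nm).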

The target is the same in assay [20]. Kind of assay: Dopamine D2 receptor (DRD2) small molecule antagonists, cell-based qHTS assay (AID 1963595; active = well fitted inhibition curve with a large enough effect in the signal ratio in the repeat runs, with a control signal flat; the % refers to the signal ratio). In short, it runs like this: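 Antagonism was scored as restored cAMP in HEK293-DRD2 cells. These cells were stimulated with 200 nM NKH477 and 12 nM quinpirole for 30 min at room temperature, in the presence of 0.1 mM Ro20-1724.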

Values joined by “and” are separate entries in the source; they are usually repeats but may differ in a detail not shown here. Equal entries are not always repeated. Records with an inconclusive call do not appear. Some structures have more than one record in an assay (separate samples or runs), and their calls can disagree. Active and inactive are the calls of the source. Unless noted, calls come from the whole dose curve.

Beta-2 adrenergic receptor (Homo sapiens), sequence (P07550 whole entry, looked up): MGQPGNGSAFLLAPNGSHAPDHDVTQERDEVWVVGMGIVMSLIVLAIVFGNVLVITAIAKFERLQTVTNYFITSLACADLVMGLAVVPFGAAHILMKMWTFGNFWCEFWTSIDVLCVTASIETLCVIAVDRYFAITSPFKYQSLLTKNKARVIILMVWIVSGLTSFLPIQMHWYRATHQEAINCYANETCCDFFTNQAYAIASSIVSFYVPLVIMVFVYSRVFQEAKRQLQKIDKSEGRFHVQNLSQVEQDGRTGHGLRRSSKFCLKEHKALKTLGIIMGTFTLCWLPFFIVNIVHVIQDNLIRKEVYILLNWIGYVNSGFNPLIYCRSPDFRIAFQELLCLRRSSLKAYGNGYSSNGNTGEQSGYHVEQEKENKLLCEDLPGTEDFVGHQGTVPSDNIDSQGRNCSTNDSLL
Muscarinic acetylcholine receptor M1 (Homo sapiens), sequence (P11229 whole entry, looked up): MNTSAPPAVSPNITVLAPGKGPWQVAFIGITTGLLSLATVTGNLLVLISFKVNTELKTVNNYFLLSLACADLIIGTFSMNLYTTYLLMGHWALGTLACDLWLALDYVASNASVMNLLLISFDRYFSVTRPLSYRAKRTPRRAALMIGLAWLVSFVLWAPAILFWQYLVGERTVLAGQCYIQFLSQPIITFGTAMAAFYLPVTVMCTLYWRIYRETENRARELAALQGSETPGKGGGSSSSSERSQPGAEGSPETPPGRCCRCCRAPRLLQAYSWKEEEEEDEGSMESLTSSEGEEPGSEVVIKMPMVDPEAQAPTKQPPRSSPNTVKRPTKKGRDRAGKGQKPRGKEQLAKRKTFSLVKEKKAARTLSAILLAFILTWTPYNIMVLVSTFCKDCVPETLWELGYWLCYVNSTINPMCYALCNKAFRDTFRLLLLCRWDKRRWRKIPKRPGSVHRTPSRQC
D(2) dopamine receptor (Homo sapiens), sequence (P14416 whole entry, looked up): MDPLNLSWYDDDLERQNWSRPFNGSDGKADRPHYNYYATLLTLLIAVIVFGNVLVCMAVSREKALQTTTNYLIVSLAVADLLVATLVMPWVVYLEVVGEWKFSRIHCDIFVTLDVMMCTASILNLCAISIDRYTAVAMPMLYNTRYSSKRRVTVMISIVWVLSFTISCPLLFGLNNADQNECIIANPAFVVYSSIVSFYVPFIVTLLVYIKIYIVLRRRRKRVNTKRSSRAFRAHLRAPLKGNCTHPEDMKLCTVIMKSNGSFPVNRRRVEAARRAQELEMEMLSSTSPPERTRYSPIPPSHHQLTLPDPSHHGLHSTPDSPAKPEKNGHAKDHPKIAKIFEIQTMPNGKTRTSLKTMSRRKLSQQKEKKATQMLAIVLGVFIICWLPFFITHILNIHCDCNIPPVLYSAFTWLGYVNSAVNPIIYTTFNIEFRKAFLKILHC
5-hydroxytryptamine receptor 2A (Homo sapiens), sequence (P28223 whole entry, looked up): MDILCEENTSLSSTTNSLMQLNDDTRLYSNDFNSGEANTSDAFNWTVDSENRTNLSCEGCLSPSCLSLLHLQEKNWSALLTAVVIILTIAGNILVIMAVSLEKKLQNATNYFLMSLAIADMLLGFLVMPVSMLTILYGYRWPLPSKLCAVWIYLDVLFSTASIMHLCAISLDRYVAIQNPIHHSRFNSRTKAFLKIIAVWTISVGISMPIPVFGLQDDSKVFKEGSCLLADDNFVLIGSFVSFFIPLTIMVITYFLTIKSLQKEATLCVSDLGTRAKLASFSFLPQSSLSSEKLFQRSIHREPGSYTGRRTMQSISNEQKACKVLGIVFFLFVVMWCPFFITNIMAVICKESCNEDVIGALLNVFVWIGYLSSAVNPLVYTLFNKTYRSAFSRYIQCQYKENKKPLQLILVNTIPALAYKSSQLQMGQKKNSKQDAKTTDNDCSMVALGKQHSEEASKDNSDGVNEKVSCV
Gonadotropin-releasing hormone receptor (Homo sapiens), sequence (P30968 whole entry, looked up): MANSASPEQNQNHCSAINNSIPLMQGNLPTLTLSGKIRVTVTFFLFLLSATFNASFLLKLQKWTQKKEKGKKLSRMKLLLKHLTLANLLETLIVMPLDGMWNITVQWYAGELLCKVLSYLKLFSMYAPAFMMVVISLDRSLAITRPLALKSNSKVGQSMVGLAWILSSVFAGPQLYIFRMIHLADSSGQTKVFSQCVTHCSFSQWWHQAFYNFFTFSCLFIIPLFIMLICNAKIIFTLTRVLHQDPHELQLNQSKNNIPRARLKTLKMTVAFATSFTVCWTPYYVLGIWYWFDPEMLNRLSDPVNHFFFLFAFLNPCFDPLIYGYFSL
KiSS-1 receptor (Homo sapiens), sequence (Q969F8 whole entry, looked up): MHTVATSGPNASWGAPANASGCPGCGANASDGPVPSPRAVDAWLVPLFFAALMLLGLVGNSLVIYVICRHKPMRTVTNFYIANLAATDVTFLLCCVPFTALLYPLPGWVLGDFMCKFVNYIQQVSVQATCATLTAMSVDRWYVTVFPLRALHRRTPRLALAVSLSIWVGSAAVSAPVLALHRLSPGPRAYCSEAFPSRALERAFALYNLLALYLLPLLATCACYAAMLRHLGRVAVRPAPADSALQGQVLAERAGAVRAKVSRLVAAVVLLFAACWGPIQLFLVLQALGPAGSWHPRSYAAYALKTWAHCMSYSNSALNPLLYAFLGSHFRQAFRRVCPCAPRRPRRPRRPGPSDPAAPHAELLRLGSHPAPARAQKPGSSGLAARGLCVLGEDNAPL

Turning to `O=CCc1ccccc1`, the Potency result in assay [1], in assay [2], in assay [3], in [4], in assay [5] and in assay [6] was “inactive” each time. Besides, the Potency entry in [7], in assay [8], in assay [9], in assay [10], in [11] and in assay [12] was “inactive” throughout. Further, the Potency result in assay [13], in [14], in assay [15], in assay [16], in assay [17] and in assay [18] was “inactive” each time. For the same compound, the Potency entry in [19] and in assay [20] was “inactive” throughout.
In the case of `Cc1ccc(C)c(O)c1C`, the Potency entry in assay [1], in assay [2], in assay [3], in assay [4], in assay [5] and in assay [6] was “inactive” each time. For the same compound, the Potency entry in assay [7], in assay [8], in assay [9], in [10], in assay [11] and in assay [12] was “inactive” each time. Moreover, the Potency result in [13], in assay [14], in assay [15], in assay [16], in [17] and in [18] was “inactive” in each case. Moreover, the Potency entry in assay [19] and in assay [20] was “inactive” in each case.
For the compound `c1ccc2[nH]cnc2c1`, the Potency result in [1], in assay [2], in assay [3], in assay [4], in [5] and in assay [6] was “inactive” in each case. Also, the Potency entry in [7], in assay [8], in assay [9], in assay [10], in assay [11] and in assay [12] was “inactive” in each case. In addition, the Potency entry in assay [13], in [14], in [15], in assay [16], in assay [17] and in assay [18] was “inactive” in each case. Moreover, the Potency result in assay [19] and in [20] was “inactive” each time.
As for `NC(=S)NNC(N)=S`, the Potency result in assay [1], in [2], in [3], in assay [4], in assay [5] and in assay [6] was “inactive” each time. For the same compound, the Potency result in assay [7], in assay [8], in [9], in assay [10], in assay [11] and in assay [12] was “inactive” in each case. The Potency entry in [13], in assay [14], in assay [15], in assay [16], in [17] and in assay [18] was “inactive” in each case. For the same compound, the Potency result in [19] and in assay [20] was “inactive” each time.
On to `CC(=O)OC/C=C(\C)CCC=C(C)C`, for which the Potency result in [1], in assay [2], in assay [3], in assay [4], in assay [5] and in assay [6] was “inactive” throughout. Moreover, the Potency result in assay [7], in assay [8], in [9], in assay [10], in [11] and in assay [12] was “inactive” in each case. Besides, the Potency entry in assay [13], in assay [14], in [15], in assay [16], in assay [17] and in [18] was “inactive” throughout. Besides, the Potency entry in [19] was “inactive”.
As to `OC1CCCCC1`, the Potency entry in assay [1], in assay [2], in assay [3], in [4], in assay [5] and in assay [6] was “inactive” each time. For the same compound, the Potency entry in [7], in assay [8], in assay [9], in assay [10], in [11] and in assay [12] was “inactive” each time. Further, the Potency entry in assay [13], in assay [14], in [15], in [16], in assay [17] and in [18] was “inactive” each time. Also, the Potency entry in assay [19] was “inactive”.
As to `C=CC(=O)NC(C)(C)CS(=O)(=O)O`, the Potency entry in assay [1], in assay [2], in assay [3], in assay [4], in [5] and in assay [6] was “inactive” throughout. Further, the Potency entry in assay [7], in [8], in assay [9], in assay [10], in assay [11] and in assay [12] was “inactive” throughout. In addition, the Potency entry in [13], in assay [14], in [15], in [16], in assay [17] and in [18] was “inactive” in each case. In assay [19], the Potency result was “inactive”.
Consider `C=C(C)C1CC=C(C)C(OC(C)=O)C1` (configuration not stated), for which the Potency result in [1], in assay [2], in [3], in [4], in assay [5] and in assay [6] was “inactive” in each case. For the same compound, the Potency entry in [7], in [8], in assay [9], in [10], in assay [11] and in assay [13] was “inactive” throughout. For the same compound, the Potency result in [14], in [15], in assay [16], in assay [17], in assay [18] and in [19] was “inactive” each time. Further, the Potency result in [20] was “inactive”. For the same compound, in assay [12], the Potency entry was “inactive and 3.75 µM (active)”.
